Measurements from the supplement of paper PMC10849652.
Targets with a hit are over-represented here; the source holds about 7,900 in all. About 0.6% of all pairs of compound and target were hits.

Experiments:
Experiment in all cases: log2 fold change, soluble protein after heating vs DMSO (PISA); higher = thermal stabilisation; K562 cells, 10 uM, 30 min; active = over 0.2 and 3.5 SD of the protein, either way, in both replicates (recomputed)
[1] = compound: NC(=O)Nc1cc(-c2cccc(F)c2)sc1C(=O)N[C@H]1CCCNC1
Summary of the method: (§1)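 Quantification of soluble protein used TMTpro 16plex LC-MS/MS, with channel sums equalised. Samples were the supernatant after 21,000xg for 90 min of pooled aliquots from K562 cells (2×10^6 cells/mL) treated with 10 μM compound for 30 min, heated for 3 min over 48°C-58°C, and extracted in PBS with 0.5% NP-40 at 4°C. Values, from duplicates, describe thermal stability against control samples on a log2 fold-change scale.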

[2] = compound: NC(=O)c1cnc(N[C@@H]2CCCC[C@@H]2N)nc1Nc1cccc(-n2nccn2)c1
Summary of the method: as §1

[3] = compound: NC1(c2ccc(-c3nc4ccn5c(=O)[nH]nc5c4cc3-c3ccccc3)cc2)CCC1
Summary of the method: as §1

[4] = compound: NCC(=O)Nc1ccc(-n2nc(C(F)(F)F)cc2-c2ccc3c(ccc4ccccc43)c2)cc1
Summary of the method: as §1

entinostat = compound: Nc1ccccc1NC(=O)c1ccc(CNC(=O)OCc2cccnc2)cc1 [entinostat]
Summary of the method: as §1

vorinostat = compound: O=C(CCCCCCC(=O)Nc1ccccc1)NO [vorinostat]
Summary of the method: as §1

citarinostat = compound: O=C(CCCCCCNC(=O)c1cnc(N(c2ccccc2)c2ccccc2Cl)nc1)NO [citarinostat]
Summary of the method: as §1

silmitasertib = compound: O=C(O)c1ccc2c(c1)nc(Nc1cccc(Cl)c1)c1ccncc12 [silmitasertib]
Summary of the method: as §1

[5] = compound: O=C1NC(=O)C(c2cnc3ccccn23)=C1c1cn2c3c(cc(F)cc13)CN(C(=O)N1CCCCC1)CC2
Summary of the method: as §1

[6] = compound: c1cc(OCCN2CCCCC2)cc(-c2n[nH]c3ccc(-c4nnc[nH]4)cc23)c1
Summary of the method: as §1

entospletinib = compound: c1cn2cc(-c3ccc4cn[nH]c4c3)nc(Nc3ccc(N4CCOCC4)cc3)c2n1 [entospletinib]
Summary of the method: as §1

Measured: log2 fold change

SRRM2 (UniProt Q9UQ35)
inactive: [1] -0.004 | [2] -0.055 | [3] 0.005 | [4] -0.036 | entinostat 0.025 | vorinostat 0.226 | citarinostat 0.071 | silmitasertib -0.141 | [5] -0.225 | [6] -0.25 | entospletinib -0.048

SLC25A38 (UniProt Q96DW6)
UniProt Q96DW6, sequence (Q96DW6 whole entry, looked up): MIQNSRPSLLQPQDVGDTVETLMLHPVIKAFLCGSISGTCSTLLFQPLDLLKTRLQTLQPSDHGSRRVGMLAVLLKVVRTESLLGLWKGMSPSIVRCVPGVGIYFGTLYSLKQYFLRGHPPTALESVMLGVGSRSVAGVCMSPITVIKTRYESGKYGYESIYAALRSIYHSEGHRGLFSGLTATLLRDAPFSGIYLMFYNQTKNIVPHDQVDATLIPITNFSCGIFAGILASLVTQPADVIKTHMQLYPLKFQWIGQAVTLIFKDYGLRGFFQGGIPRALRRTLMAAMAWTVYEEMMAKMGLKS
inactive: [1] 0.035 | [2] -0.068 | [3] -0.21 | [4] 0.06 | entinostat -0.049 | vorinostat -0.096 | citarinostat 0.02 | silmitasertib 0.069 | [5] -0.022 | [6] -0.028 | entospletinib -0.02

SSRP1 (UniProt Q08945)
UniProt Q08945, sequence (Q08945 whole entry, looked up): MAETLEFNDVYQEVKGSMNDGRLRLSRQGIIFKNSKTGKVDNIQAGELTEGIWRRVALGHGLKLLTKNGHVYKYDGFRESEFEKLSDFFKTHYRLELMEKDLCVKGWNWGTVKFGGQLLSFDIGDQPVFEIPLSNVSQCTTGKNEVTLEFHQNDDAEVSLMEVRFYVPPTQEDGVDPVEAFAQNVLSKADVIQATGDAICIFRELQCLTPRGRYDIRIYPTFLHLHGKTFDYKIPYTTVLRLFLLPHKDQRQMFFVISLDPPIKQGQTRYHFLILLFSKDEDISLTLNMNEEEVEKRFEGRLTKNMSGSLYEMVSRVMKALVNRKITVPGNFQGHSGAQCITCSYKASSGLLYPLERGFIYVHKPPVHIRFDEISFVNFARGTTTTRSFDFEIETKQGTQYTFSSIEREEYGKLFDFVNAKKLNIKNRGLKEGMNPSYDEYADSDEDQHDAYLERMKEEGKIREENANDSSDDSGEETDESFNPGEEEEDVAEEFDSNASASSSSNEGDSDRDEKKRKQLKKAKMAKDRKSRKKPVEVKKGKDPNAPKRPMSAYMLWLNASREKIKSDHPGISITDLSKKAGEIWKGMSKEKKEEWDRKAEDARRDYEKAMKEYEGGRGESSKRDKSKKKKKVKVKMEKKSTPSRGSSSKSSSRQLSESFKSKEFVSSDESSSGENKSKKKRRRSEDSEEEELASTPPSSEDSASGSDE
inactive: [1] -0.017 | [2] -0.012 | [3] -0.078 | [4] 0.003 | entinostat 0.007 | vorinostat 0.059 | citarinostat 0.155 | silmitasertib 0.007 | [5] -0.171 | [6] -0.013 | entospletinib -0.027

SRSF6 (UniProt Q13247)
inactive: [1] -0.06 | [2] 0.038 | [3] 0.191 | [4] 0.032 | entinostat -0.082 | vorinostat 0.084 | citarinostat -0.068 | silmitasertib -0.254 | [5] 0.108 | [6] -0.299 | entospletinib 0.29

STIM1 (UniProt Q13586)
inactive: [1] -0.032 | [2] -0.074 | [3] -0.075 | [4] -0.117 | entinostat 0.011 | vorinostat 0.022 | citarinostat -0.013 | silmitasertib 0.007 | [5] -0.054 | [6] -0.04 | entospletinib 0.003

TBC1D9B (UniProt Q66K14)
inactive: [1] -0.194 | [2] -0.095 | [3] -0.07 | [4] -0.012 | entinostat -0.085 | vorinostat -0.034 | citarinostat 0.173 | silmitasertib 0.021 | [5] -0.176 | [6] -0.13 | entospletinib 0.138

STRN (UniProt O43815)
UniProt O43815, sequence (O43815 whole entry, looked up): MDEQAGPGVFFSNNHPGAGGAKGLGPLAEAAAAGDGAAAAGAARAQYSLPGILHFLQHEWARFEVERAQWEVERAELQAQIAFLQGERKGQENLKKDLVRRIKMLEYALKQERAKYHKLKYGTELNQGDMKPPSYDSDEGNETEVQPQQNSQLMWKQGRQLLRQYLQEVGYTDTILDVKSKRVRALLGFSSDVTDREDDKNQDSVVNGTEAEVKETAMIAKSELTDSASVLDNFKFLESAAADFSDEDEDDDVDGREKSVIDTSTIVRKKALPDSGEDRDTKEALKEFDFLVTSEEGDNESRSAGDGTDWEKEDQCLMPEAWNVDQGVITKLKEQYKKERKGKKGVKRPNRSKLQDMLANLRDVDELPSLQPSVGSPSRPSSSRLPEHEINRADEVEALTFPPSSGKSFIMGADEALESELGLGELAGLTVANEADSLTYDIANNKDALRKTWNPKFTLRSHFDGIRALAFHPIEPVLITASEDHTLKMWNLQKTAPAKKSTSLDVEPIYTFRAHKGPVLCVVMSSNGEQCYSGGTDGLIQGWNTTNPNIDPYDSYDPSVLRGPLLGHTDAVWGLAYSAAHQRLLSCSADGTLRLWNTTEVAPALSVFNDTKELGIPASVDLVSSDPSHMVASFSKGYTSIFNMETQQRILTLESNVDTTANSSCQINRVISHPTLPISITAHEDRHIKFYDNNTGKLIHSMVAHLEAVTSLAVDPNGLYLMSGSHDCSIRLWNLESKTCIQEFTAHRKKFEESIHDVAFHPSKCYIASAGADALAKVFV
inactive: [1] -0.055 | [2] 0.019 | [3] -0.037 | [4] 0.019 | entinostat -0.008 | vorinostat 0.024 | citarinostat 0.028 | silmitasertib 0 | [5] -0.051 | [6] -0.031 | entospletinib 0.03

TMBIM1 (UniProt Q969X1)
inactive: [1] 0.079 | [2] -0.229 | [3] -0.008 | [4] -0.259 | entinostat 0.062 | vorinostat -0.034 | citarinostat -0.208 | silmitasertib 0.067 | [5] -0.149 | [6] 0.021 | entospletinib -0.019

STARD3NL (UniProt O95772)
UniProt O95772, sequence (O95772 whole entry, looked up): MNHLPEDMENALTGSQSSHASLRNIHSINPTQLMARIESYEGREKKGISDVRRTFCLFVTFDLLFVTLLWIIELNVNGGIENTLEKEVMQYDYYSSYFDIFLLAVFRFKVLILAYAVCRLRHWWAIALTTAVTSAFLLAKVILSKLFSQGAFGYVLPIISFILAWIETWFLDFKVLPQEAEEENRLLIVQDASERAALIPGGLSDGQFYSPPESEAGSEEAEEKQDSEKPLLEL
active: [3] -0.413
inactive: [1] 0.018 | [2] -0.104 | [4] -0.031 | entinostat 0.093 | vorinostat 0.037 | citarinostat 0.004 | silmitasertib 0.044 | [5] -0.013 | [6] 0.035 | entospletinib -0.088

TERF2IP (UniProt Q9NYB0)
inactive: [1] 0.009 | [2] -0.132 | [3] 0.007 | [4] -0.018 | entinostat 0.061 | vorinostat 0.041 | citarinostat 0.068 | silmitasertib 0.121 | [5] -0.051 | [6] -0.073 | entospletinib -0.026

SUMO1 (UniProt P63165)
UniProt P63165, sequence (P63165 whole entry, looked up): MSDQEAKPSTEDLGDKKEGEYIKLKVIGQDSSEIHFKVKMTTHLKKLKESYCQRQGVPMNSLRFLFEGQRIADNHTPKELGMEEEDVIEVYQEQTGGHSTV
inactive: [1] -0.006 | [2] -0.116 | [3] 0.071 | [4] -0.074 | entinostat -0.01 | vorinostat -0.086 | citarinostat -0.063 | silmitasertib -0.012 | [5] 0.045 | [6] -0.087 | entospletinib 0.038

SLC7A6OS (UniProt Q96CW6)
UniProt Q96CW6, sequence (Q96CW6 whole entry, looked up): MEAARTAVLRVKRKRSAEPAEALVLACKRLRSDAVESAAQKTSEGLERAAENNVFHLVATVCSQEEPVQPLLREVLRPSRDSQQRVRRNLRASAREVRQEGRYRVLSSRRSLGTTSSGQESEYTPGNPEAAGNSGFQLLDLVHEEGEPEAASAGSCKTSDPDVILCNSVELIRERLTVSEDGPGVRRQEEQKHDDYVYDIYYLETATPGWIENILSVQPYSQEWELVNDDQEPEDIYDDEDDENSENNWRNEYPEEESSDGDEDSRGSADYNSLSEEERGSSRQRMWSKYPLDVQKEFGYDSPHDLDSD
inactive: [1] -0.023 | [2] -0.085 | [3] -0.079 | [4] 0.042 | entinostat -0.043 | vorinostat 0.056 | citarinostat 0.098 | silmitasertib 0.06 | [5] -0.036 | [6] -0.037 | entospletinib 0.052

TBC1D10B (UniProt Q4KMP7)
UniProt Q4KMP7, sequence (Q4KMP7 whole entry, looked up): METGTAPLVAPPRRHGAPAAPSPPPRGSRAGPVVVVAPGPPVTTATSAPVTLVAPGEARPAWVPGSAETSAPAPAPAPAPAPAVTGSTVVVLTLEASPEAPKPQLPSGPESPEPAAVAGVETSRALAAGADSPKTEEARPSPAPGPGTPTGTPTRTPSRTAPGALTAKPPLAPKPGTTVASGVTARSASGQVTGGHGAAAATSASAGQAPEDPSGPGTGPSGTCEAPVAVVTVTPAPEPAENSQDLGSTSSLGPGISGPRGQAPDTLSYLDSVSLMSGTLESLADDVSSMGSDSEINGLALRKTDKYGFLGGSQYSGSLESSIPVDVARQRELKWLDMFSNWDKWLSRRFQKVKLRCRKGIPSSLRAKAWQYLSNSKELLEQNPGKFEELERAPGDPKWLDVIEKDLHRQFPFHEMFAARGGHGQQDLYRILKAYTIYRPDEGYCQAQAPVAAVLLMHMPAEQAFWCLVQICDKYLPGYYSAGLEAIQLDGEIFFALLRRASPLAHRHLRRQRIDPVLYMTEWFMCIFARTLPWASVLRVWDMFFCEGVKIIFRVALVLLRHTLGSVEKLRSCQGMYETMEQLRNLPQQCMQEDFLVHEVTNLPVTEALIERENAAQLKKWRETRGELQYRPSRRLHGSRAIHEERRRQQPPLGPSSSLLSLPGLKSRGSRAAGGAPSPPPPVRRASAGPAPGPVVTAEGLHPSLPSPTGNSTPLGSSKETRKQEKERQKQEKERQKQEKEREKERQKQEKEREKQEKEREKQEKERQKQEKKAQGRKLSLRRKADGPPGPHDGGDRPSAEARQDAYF
active: [6] -0.283
inactive: [1] -0.141 | [2] 0.007 | [3] 0.038 | [4] -0.027 | entinostat 0.017 | vorinostat -0.03 | citarinostat 0.039 | silmitasertib -0.009 | [5] -0.005 | entospletinib 0

TAF9 (UniProt Q16594)
inactive: [1] -0.352 | [2] -0.026 | [3] 0.037 | [4] 0 | vorinostat 0.002 | citarinostat -0.043 | silmitasertib -0.039 | [5] -0.022 | [6] 0.055 | entospletinib -0.042
active: entinostat -0.567

TANK (UniProt Q92844)
UniProt Q92844, sequence (Q92844 whole entry, looked up): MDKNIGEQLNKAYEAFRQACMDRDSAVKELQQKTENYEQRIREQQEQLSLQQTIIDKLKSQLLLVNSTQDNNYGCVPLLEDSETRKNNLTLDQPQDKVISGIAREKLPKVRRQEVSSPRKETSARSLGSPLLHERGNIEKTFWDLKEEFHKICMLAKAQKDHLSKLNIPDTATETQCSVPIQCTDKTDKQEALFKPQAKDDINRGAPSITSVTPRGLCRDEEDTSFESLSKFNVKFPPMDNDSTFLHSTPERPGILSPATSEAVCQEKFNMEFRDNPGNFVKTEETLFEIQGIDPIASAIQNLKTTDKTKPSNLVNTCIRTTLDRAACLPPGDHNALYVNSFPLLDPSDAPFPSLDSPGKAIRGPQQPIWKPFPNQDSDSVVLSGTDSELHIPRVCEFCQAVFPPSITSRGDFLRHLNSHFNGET
inactive: [1] 0.076 | [2] 0.041 | [3] -0.035 | [4] 0.023 | entinostat -0.001 | vorinostat -0.084 | citarinostat -0.022 | silmitasertib 0.064 | [5] 0.028 | [6] 0.01 | entospletinib -0.076

SUCLA2 (UniProt Q9P2R7)
UniProt Q9P2R7, sequence (Q9P2R7 whole entry, looked up): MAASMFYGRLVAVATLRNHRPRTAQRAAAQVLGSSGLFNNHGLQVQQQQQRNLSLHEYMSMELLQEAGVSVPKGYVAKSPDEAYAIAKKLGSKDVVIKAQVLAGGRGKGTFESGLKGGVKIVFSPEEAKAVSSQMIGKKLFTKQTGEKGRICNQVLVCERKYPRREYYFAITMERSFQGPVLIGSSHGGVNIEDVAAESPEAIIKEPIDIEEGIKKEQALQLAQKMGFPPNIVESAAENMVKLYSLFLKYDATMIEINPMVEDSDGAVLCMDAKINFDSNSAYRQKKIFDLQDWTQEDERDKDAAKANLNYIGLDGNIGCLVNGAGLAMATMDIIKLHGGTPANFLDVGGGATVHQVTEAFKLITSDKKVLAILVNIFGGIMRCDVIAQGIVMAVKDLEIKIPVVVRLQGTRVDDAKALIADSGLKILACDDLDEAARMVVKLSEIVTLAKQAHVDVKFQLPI
inactive: [1] -0.021 | [2] -0.058 | [3] -0.128 | [4] -0.077 | entinostat 0.014 | vorinostat 0.107 | citarinostat 0.068 | silmitasertib -0.039 | [5] -0.028 | [6] -0.046 | entospletinib -0.048

SORT1 (UniProt Q99523)
UniProt Q99523, sequence (Q99523 whole entry, looked up): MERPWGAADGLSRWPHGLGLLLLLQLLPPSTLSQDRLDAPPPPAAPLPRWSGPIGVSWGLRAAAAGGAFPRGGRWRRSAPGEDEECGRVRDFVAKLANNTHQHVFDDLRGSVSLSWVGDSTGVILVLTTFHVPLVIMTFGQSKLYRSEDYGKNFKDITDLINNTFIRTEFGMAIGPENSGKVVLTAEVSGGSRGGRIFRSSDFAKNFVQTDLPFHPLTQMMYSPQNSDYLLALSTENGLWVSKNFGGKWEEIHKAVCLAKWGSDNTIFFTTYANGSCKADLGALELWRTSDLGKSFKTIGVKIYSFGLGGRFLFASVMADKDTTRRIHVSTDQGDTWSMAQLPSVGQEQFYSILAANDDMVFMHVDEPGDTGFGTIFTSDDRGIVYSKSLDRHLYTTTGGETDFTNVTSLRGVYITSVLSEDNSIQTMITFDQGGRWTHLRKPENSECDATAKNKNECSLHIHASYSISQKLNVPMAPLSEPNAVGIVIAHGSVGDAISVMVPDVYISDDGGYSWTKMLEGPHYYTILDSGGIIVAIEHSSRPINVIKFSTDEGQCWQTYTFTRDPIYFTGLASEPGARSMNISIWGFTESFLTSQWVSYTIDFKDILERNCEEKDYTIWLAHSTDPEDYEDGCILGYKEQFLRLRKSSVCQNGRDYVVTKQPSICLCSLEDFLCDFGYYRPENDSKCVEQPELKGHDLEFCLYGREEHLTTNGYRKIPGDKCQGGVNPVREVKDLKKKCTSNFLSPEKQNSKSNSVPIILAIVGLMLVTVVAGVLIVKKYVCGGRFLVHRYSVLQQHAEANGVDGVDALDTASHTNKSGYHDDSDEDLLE
active: [3] -0.687
inactive: [1] -0.005 | [2] -0.032 | [4] 0.038 | entinostat -0.017 | vorinostat -0.002 | citarinostat 0.073 | silmitasertib 0.006 | [5] 0.004 | [6] -0.139 | entospletinib 0.05

THADA (UniProt Q6YHU6)
inactive: [1] 0.004 | [2] -0.085 | [3] -0.147 | [4] -0.082 | entinostat 0.014 | vorinostat -0.001 | citarinostat 0.121 | silmitasertib -0.061 | [5] -0.025 | [6] -0.013 | entospletinib 0.004

SNX12 isoform 1 (UniProt Q9UMY4)
inactive: [1] -0.022 | [4] 0.019 | entinostat 0.046 | vorinostat 0.035 | citarinostat 0.102 | silmitasertib 0.06 | [5] -0.081 | [6] -0.066 | entospletinib -0.005
active: [2] -0.225 | [3] -0.22

STK11IP (UniProt Q8N1F8)
inactive: [1] 0.098 | [2] -0.412 | [3] -0.285 | [4] 0.086 | entinostat 0.046 | vorinostat -0.184 | citarinostat -0.032 | silmitasertib 0.217 | [5] 0.095 | [6] 0.016 | entospletinib 0.036

SP3 (UniProt Q02447)
inactive: [1] 0.15 | [2] -0.011 | [3] -0.033 | [4] 0.025 | entinostat 0.027 | vorinostat -0.026 | citarinostat -0.147 | silmitasertib 0.046 | [5] -0.02 | [6] 0.04 | entospletinib -0.071

TGFBRAP1 (UniProt Q8WUH2)
inactive: [1] 0.065 | [2] -0.03 | [3] -0.209 | [4] -0.006 | entinostat -0.013 | vorinostat 0.256 | citarinostat -0.367 | silmitasertib 0.056 | [5] 0.069 | [6] 0.013 | entospletinib 0.056

SMARCA4 (UniProt P51532)
inactive: [1] -0.144 | [2] -0.056 | [3] 0.048 | [4] -0.201 | entinostat 0.012 | vorinostat 0.038 | citarinostat 0.102 | silmitasertib -0.017 | [5] -0.067 | [6] -0.115 | entospletinib 0.097

SNX1 (UniProt Q13596)
inactive: [1] -0.01 | [4] 0.011 | entinostat 0.121 | vorinostat 0.147 | citarinostat 0.054 | silmitasertib -0.062 | [5] -0.04 | [6] -0.094 | entospletinib -0.002
active: [2] -0.375 | [3] -0.336

SMARCA5 (UniProt O60264)
inactive: [1] -0.084 | [2] -0.121 | [3] -0.095 | [4] -0.01 | entinostat 0.097 | vorinostat 0.204 | citarinostat -0.094 | silmitasertib 0.028 | [5] -0.034 | [6] 0.03 | entospletinib 0.099

SUN2 (UniProt Q9UH99)
inactive: [1] 0.002 | [2] 0.011 | [3] -0.054 | [4] -0.03 | entinostat 0.054 | vorinostat 0.018 | citarinostat 0.019 | silmitasertib 0.007 | [5] 0.097 | [6] -0.087 | entospletinib 0

STAT5A (UniProt P42229)
inactive: [1] -0.115 | [2] -0.112 | [3] -0.112 | [4] -0.115 | entinostat 0.112 | vorinostat 0.061 | citarinostat 0.194 | silmitasertib 0.037 | [5] -0.029 | [6] 0.061 | entospletinib -0.087
